In PubChem BioAssay AID1159580 (chemical genetic matrix, 2015):
“And” between values parts separate entries of the source, which are not always exact repeats. Equal entries are not always repeated. Hit rate of the full screen: of about 5,500 compounds, about 2,000 (36%) were called active. Not shown: some 18% with an inconclusive outcome. No stated cut-off is given here; in the data, active means normalized growth mostly below about 0.91 (no sharp cut-off); inconclusive means no clear call, values can overlap the other calls; inactive means mostly above about 0.92. The list shows a part of the results.

Assay: chemical genetic growth profiling, strain panel (AID 1159580);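 further: tested at 20 µM; growth read once vehicle control cultures reached saturation at 30 °C; 1 = growth at the plate median or of vehicle wells; lower values mean less growth of the strain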
Conditions: S. cerevisiae deletion strains, growth OD

Measured: normalized growth

CC(=O)OCC(=O)[C@@]1(O)CCC2C3CCC4=CC(=O)CC[C@]4(C)C3[C@@H](O)C[C@@]21C (stereo partly drawn)
inactive: locus YAL013W, strain DEP1, hits give low values 1.01 | locus YAL021C, strain ccr4, hits give low values 1.03 | locus YAL026C, strain drs2, hits give low values 1.02 | locus YAL030W, strain snc1, hits give low values 1.04 | locus YBL061C, strain skt5, hits give low values 1.03 | locus YBR009C, strain hhf1, hits give low values 0.99 | locus YBR021W, strain FUR4, hits give low values 0.999 | locus YBR023C, strain chs3, hits give low values 1.02 | locus YBR171W, strain sec66, hits give low values 1.04 | locus YBR229C, strain ROT2, hits give low values 1 | locus YBR231C, strain swc5, hits give low values 0.999 | locus YBR279W, strain paf1, hits give low values 1.01 | locus YCL011C, strain gbp2, hits give low values 1.01 | locus YCL016C, strain dcc1, hits give low values 1.04 | locus YCL029C, strain bik1, hits give low values 1 | locus YCL069W, strain vba3, hits give low values 1 | locus YCR088W, strain abp1, hits give low values 1.02 | locus YDL005C, strain med2, hits give low values 1.01 | locus YDL035C, strain GPR1, hits give low values 1.01 | locus YDL040C, strain nat1, hits give low values 1.01 | locus YDL074C, strain BRE1, hits give low values 1.01 | locus YDL101C, strain DUN1, hits give low values 1.01 | locus YDL134C, strain PPH21, hits give low values 1.01 | locus YDL185W, strain tfp1, hits give low values 1.01 | locus YDL192W, strain arf1, hits give low values 1 | locus YDR001C, strain nth1, hits give low values 1.01 | locus YDR069C, strain doa4, hits give low values 1.04 | locus YDR101C, strain arx1, hits give low values 0.994 | locus YDR137W, strain rgp1, hits give low values 1.05 | locus YDR150W, strain NUM1, hits give low values 1.01 | locus YDR159W, strain sac3, hits give low values 0.997 | locus YDR162C, strain NBP2, hits give low values 1.01 | locus YDR195W, strain ref2 1.02 | locus YDR297W, strain sur2, hits give low values 0.997 | locus YDR318W, strain mcm21, hits give low values 0.998 | locus YDR334W, strain swr1, hits give low values 1.01 | locus YDR335W, strain msn5, hits give low values 1.02 | locus YDR388W, hits give low values 1 | locus YDR392W, strain spt3, hits give low values 1.04 | locus YDR502C, strain sam2, hits give low values 0.996 | locus YEL003W, strain gim4, hits give low values 1.01 | locus YEL037C, strain rad23, hits give low values 1.02 | locus YEL061C, strain CIN8 (second series), hits give low values 1.01 | locus YEL061C, strain CIN8, hits give low values 1.01 | locus YER015W, strain faa2, hits give low values 1.01 | locus YER016W, strain bim1, hits give low values 1.05 | locus YER110C, hits give low values 0.998 | locus YER111C, strain swi4, hits give low values 1.01 | locus YER155C, strain BEM2 (second series), hits give low values 1.02 | locus YER155C, strain BEM2, hits give low values 1.01 | locus YER167W, strain BCK2, hits give low values 1.01 | locus YFR010W, strain ubp6, hits give low values 0.984 | locus YGL078C, strain dbp3, hits give low values 0.99 | locus YGL086W, strain mad1, hits give low values 1.01 | locus YGL167C, strain pmr1, hits give low values 1.02 | locus YGL173C, strain kem1, hits give low values 1.02 | locus YGL227W, strain vid30, hits give low values 1.01 | locus YGL240W, strain doc1, hits give low values 1 | locus YGL248W, strain PDE1, hits give low values 1 | locus YGL253W, strain hxk2, hits give low values 1.02 | locus YGR135W, strain pre9, hits give low values 0.986 | locus YGR252W, strain gcn5, hits give low values 0.947 | locus YHR013C, strain ard1, hits give low values 1.04 | locus YHR027C, strain rpn1, hits give low values 1.03 | locus YHR030C, strain SLT2, hits give low values 1.01 and 0.978 | locus YHR079C, strain IRE1 (second series), hits give low values 1 | locus YHR079C, strain IRE1, hits give low values 0.976 | locus YHR094C, strain hxt1, hits give low values 0.995 | locus YHR129C, strain ARP1, hits give low values 1.01 | locus YHR142W, strain chs7, hits give low values 1.03 | locus YHR200W, strain rpn10, hits give low values 1 | locus YIL066C, strain RNR3, hits give low values 1.01 | locus YIL073C, strain SPO22, hits give low values 1.04 | locus YIL125W, strain kgd1, hits give low values 0.996 | locus YIR030C, strain dcg1, hits give low values 1 | locus YJL092W, strain hpr5, hits give low values 1.02 | locus YJL095W, strain BCK1 (second series), hits give low values 1.03 | locus YJL095W, strain BCK1, hits give low values 1.01 and 0.971 | locus YJL115W, strain asf1, hits give low values 1.01 | locus YJL129C, strain trk1, hits give low values 1.04 | locus YJL134W, strain LCB3, hits give low values 1.01 | locus YJL154C, strain vps35, hits give low values 1.01 | locus YJL164C, strain tpk1, hits give low values 1.01 | locus YJL166W, strain qcr8, hits give low values 1.01 | locus YJL168C, strain set2, hits give low values 0.993 | locus YJL187C, strain SWE1 (second series), hits give low values 1 | locus YJL187C, strain SWE1, hits give low values 1.01 | locus YJR043C, strain POL32, hits give low values 1.02 | locus YJR066W, strain TOR1, hits give low values 0.931 | locus YKL009W, strain mrt4, hits give low values 1.01 | locus YKL068W, hits give low values 0.997 | locus YKL085W, strain MDH1 (second series), hits give low values 1 | locus YKL085W, strain MDH1, hits give low values 1 | locus YKL160W, strain elf1, hits give low values 1.04 | locus YKR001C, strain vps1, hits give low values 0.997 | locus YKR026C, strain gcn3, hits give low values 1 | locus YKR091W, strain srl3, hits give low values 1.01 | locus YLL001W, strain dnm1, hits give low values 1.01 | locus YLL026W, hits give low values 1.01 | locus YLL041C, strain sdh2, hits give low values 1.03 | locus YLR027C, strain aat2, hits give low values 1.02 | locus YLR039C, strain RIC1, hits give low values 1.02 | locus YLR058C, strain SHM2, hits give low values 0.996 | locus YLR102C, strain apc9, hits give low values 0.995 | locus YLR113W, strain HOG1, hits give low values 0.992 | locus YLR221C, strain rsa3, hits give low values 0.985 | locus YLR258W, strain gsy2, hits give low values 1.03 | locus YLR262C, strain YPT6 (second series), hits give low values 1 | locus YLR262C, strain YPT6, hits give low values 1.04 | locus YLR268W, strain sec22, hits give low values 0.998 | locus YLR320W, strain mms22, hits give low values 1 | locus YLR330W, strain CHS5, hits give low values 1.01 | locus YLR342W, strain FKS1 (second series), hits give low values 0.998 | locus YLR342W, strain FKS1, hits give low values 1.02 | locus YLR357W, strain rsc2, hits give low values 1.03 | locus YLR370C, strain arc18, hits give low values 1.02 | locus YLR371W, strain rom2, hits give low values 0.994 | locus YLR384C, strain iki3, hits give low values 1.02 | locus YLR418C, strain cdc73, hits give low values 0.994 | locus YML016C, strain PPZ1, hits give low values 1 | locus YML032C, strain rad52, hits give low values 1 | locus YML120C, strain ndi1, hits give low values 1 | locus YML124C, strain tub3, hits give low values 0.998 | locus YMR058W, strain fet3, hits give low values 1.03 | locus YMR078C, strain ctf18, hits give low values 1 | locus YMR125W, strain sto1, hits give low values 1.03 | locus YMR129W, hits give low values 1.02 | locus YMR205C, strain PFK2, hits give low values 1.03 | locus YMR223W, strain ubp8, hits give low values 0.98 | locus YMR231W, strain pep5, hits give low values 1.02 | locus YMR307W, strain GAS1, hits give low values 0.984 | locus YNL067W, strain RPL9B, hits give low values 1.01 | locus YNL071W, strain lat1, hits give low values 1 | locus YNL183C, strain NPR1, hits give low values 0.954 | locus YNL209W, strain ssb2, hits give low values 1.02 | locus YNL233W, strain BNI4, hits give low values 1 | locus YNL248C, strain rpa49, hits give low values 1.03 | locus YNL250W, strain rad50, hits give low values 0.982 | locus YNL271C, strain bni1, hits give low values 0.993 | locus YNL298W, strain CLA4, hits give low values 0.995 | locus YNL307C, strain MCK1, hits give low values 1 | locus YNL322C, strain KRE1 (second series), hits give low values 1.04 | locus YNR049C, strain mso1, hits give low values 1.02 | locus YNR052C, strain pop2, hits give low values 0.996 | locus YOL012C, strain htz1 0.732 | locus YOL147C, strain pex11, hits give low values 0.992 | locus YOR001W, strain rrp6, hits give low values 0.986 | locus YOR061W, strain CKA2, hits give low values 1.01 | locus YOR069W, strain VPS5, hits give low values 1.01 | locus YOR070C, strain gyp1, hits give low values 1.03 | locus YOR080W, strain dia2, hits give low values 1.02 | locus YOR083W, strain WHI5, hits give low values 1.05 | locus YOR106W, strain vam3, hits give low values 1.05 | locus YOR136W, strain idh2, hits give low values 0.994 | locus YOR144C, strain elg1, hits give low values 0.997 | locus YOR184W, strain ser1, hits give low values 1 | locus YOR231W, strain MKK1, hits give low values 0.992 | locus YOR265W, strain rbl2, hits give low values 1 | locus YOR270C, strain vph1, hits give low values 1.03 | locus YOR290C, strain snf2, hits give low values 1.06 | locus YOR316C, strain cot1, hits give low values 0.995 | locus YPL051W, strain arl3, hits give low values 1 | locus YPL055C, strain LGE1, hits give low values 1 | locus YPL078C, strain atp4, hits give low values 1.04 | locus YPL106C, strain sse1, hits give low values 1.04 | locus YPL240C, strain hsp82, hits give low values 1.01 | locus YPL241C, strain CIN2, hits give low values 1.01 | locus YPL256C, strain CLN2, hits give low values 0.968 | locus YPR119W, strain clb2, hits give low values 0.999 | locus YPR141C, strain kar3, hits give low values 1.01 | locus YPR163C, strain tif3, hits give low values 1 | locus YPR167C, strain met16, hits give low values 1 | strain wtn01, hits give low values 0.997
